Measured values as given in PubChem BioAssay (EPA / NIEHS).
Calls of active or inactive are those of the source. How the source made its calls: active means hit-call score of the fitted dose curve at least 0.9, where 1 is the maximum; inactive means score below 0.9.

How the values were obtained:
[1] = BSK_hDFCGF_SRB: Viability Assessment in the BioMAP Diversity Plus: hDFCGF Assay (AID 2283061); conditions: primary human foreskin fibroblasts;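 further: cells exposed to compound for 24 h before the read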
Method in brief: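 Viability was read as total protein: after 10% TCA fixation, wells were stained with 0.1% sulforhodamine B and read at 560 nm. Primary human foreskin fibroblasts were dosed for 24 h, with bidirectional fitting versus DMSO.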

[2] = read-out: TIMP metallopeptidase inhibitor 1 (TIMP1), TIMP1 (gene 7076); experiment: BSK_hDFCGF_TIMP1: BioMAP Diversity Plus: hDFCGF Assay for TIMP metallopeptidase inhibitor 1 (TIMP1) Biomarker Activity (AID 2283062); conditions: primary human foreskin fibroblasts; actives raise or lower the signal
Method in brief: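 TIMP-1 measured by ELISA 24 h after chemical dosing of primary human skin fibroblasts, with gain or loss fitted relative to DMSO. Parallel SRB staining (560 nm) monitored overt cytotoxicity.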

[3] = read-out: Monokine induced gamma interferon (MIG), CXCL9 (gene 4283); experiment: BSK_hDFCGF_MIG: BioMAP Diversity Plus: hDFCGF Assay for Monokine induced gamma interferon (MIG) Biomarker Activity (AID 2283063); conditions: primary human foreskin fibroblasts; actives raise or lower the signal
Method in brief: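 Human primary foreskin fibroblasts in the hDFCGF system, exposed to test chemical for 24 h; MIG measured by ELISA. Bidirectional curve fitting against DMSO negative control as activity baseline.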

[4] = read-out: Matrix Metallopeptidase 1 (MMP1), MMP1 (gene 4312); experiment: BSK_hDFCGF_MMP1: BioMAP Diversity Plus: hDFCGF Assay for Matrix Metallopeptidase 1 (MMP1) Biomarker Activity (AID 2283064); conditions: primary human foreskin fibroblasts; actives raise or lower the signal
Method in brief: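 ELISA read-out of MMP1 from human foreskin fibroblasts (primary skin cells), 24 h post-dose. Gain or loss of signal was fitted bidirectionally versus DMSO negative control; cytotoxicity was checked by SRB in parallel cultures.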

[5] = read-out: Plasminogen activator inhibitor-1 (PAI1), SERPINE1 (gene 5054); experiment: BSK_hDFCGF_PAI1: BioMAP Diversity Plus: hDFCGF Assay for Plasminogen activator inhibitor-1 (PAI1) Biomarker Activity (AID 2283066); conditions: primary human foreskin fibroblasts; actives raise or lower the signal
Method in brief: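 Human skin fibroblast cultures receive chemical for 24 h before PAI-1 is measured by ELISA; signal changes are fitted bidirectionally against DMSO-treated wells.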

[6] = read-out: Intercellular Adhesion Molecule 1 (ICAM1), ICAM1 (gene 3383); experiment: BSK_KF3CT_ICAM1: BioMAP Diversity Plus: KF3CT Assay for Intercellular Adhesion Molecule 1 (ICAM1) Biomarker Activity (AID 2283067); conditions: primary human keratinocytes with fibroblasts; actives raise or lower the signal
Method in brief: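 Cell-surface ICAM-1 was measured by ELISA 24 h after dosing primary human skin keratinocytes co-cultured with fibroblasts. Parallel SRB staining tracked overt cytotoxicity. Gain or loss of signal was fitted relative to DMSO.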

[7] = read-out: Interferon-gamma inducible Protein 10 (IP10), CXCL10 (gene 3627); experiment: BSK_KF3CT_IP10: BioMAP Diversity Plus: KF3CT Assay for Interferon-gamma inducible Protein 10 (IP10) Biomarker Activity (AID 2283068); conditions: primary human keratinocytes with fibroblasts; actives raise or lower the signal
Method in brief: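 KF3CT co-culture (keratinocytes + foreskin fibroblasts), 24 h compound, IP-10 by ELISA; bidirectional fit vs DMSO baseline.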

[8] = BSK_KF3CT_SRB: Viability Assessment in the BioMAP Diversity Plus: KF3CT Assay (AID 2283069); conditions: primary human keratinocytes with fibroblasts;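 further: total protein by sulforhodamine B staining as a cytotoxicity measure; read 24 h after compound addition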
Method in brief: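 SRB read-out at 560 nm (0.1% stain, TCA-fixed cells) gauges overt cytotoxicity in a human skin keratinocyte–fibroblast co-culture 24 h post-dosing. Signal change was fitted bidirectionally relative to DMSO control.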

[9] = read-out: Interleukin-1 alpha (IL1a), IL1A (gene 3552); experiment: BSK_KF3CT_IL1a: BioMAP Diversity Plus: KF3CT Assay for Interleukin-1 alpha (IL1a) Biomarker Activity (AID 2283070); conditions: primary human keratinocytes with fibroblasts; actives raise or lower the signal
Method in brief: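 Primary skin co-culture (keratinocytes, foreskin fibroblasts), 24 h exposure; ELISA for IL-1a; bidirectional curve fit vs DMSO.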

[10] = read-out: TIMP metallopeptidase inhibitor 2 (TIMP2), TIMP2 (gene 7077); experiment: BSK_KF3CT_TIMP2: BioMAP Diversity Plus: KF3CT Assay for TIMP metallopeptidase inhibitor 2 (TIMP2) Biomarker Activity (AID 2283071); conditions: primary human keratinocytes with fibroblasts; actives raise or lower the signal
Method in brief: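 Measurements come from ELISA detection of TIMP-2 at 24 hours in a dosed human keratinocyte and foreskin fibroblast co-culture. DMSO serves as negative control and baseline.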

[11] = read-out: Transforming growth factor beta 1 (TGFb1), TGFB1 (gene 7040); experiment: BSK_KF3CT_TGFb1: BioMAP Diversity Plus: KF3CT Assay for Transforming growth factor beta 1 (TGFb1) Biomarker Activity (AID 2283072); conditions: primary human keratinocytes with fibroblasts; actives raise or lower the signal
Method in brief: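 TGF-b1 ELISA on a 24 h dosed co-culture of human keratinocytes and foreskin fibroblasts; cytotoxicity tracked in parallel cultures by SRB staining.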

[12] = read-out: C-C motif chemokine 2 (Homo sapiens) (UniProt P13500); experiment: BSK_KF3CT_MCP1: BioMAP Diversity Plus: KF3CT Assay for Monocyte Chemoattractant Protein 1 (MCP1/CCL2) Biomarker Activity (AID 2283073); conditions: primary human keratinocytes with fibroblasts; actives raise or lower the signal
Method in brief: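 ELISA read-out of MCP-1, 24 h post-dose, in primary human skin keratinocytes co-cultured with fibroblasts. Parallel SRB staining monitors cytotoxicity; changes fitted both directions relative to DMSO.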

[13] = read-out: Matrix Metallopeptidase 9 (MMP9), MMP9 (gene 4318); experiment: BSK_KF3CT_MMP9: BioMAP Diversity Plus: KF3CT Assay for Matrix Metallopeptidase 9 (MMP9) Biomarker Activity (AID 2283074); conditions: primary human keratinocytes with fibroblasts; actives raise or lower the signal;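 on AC50: MMP9 protein level quantified by ELISA in the co-culture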
Method in brief: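 ELISA read-out of MMP-9 at 24 h post-dosing in a co-culture of human skin keratinocytes and foreskin fibroblasts. Gain or loss of signal was fitted in both directions against DMSO.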

[14] = read-out: urokinase plasminogen activator (uPA), PLAU (gene 5328); experiment: BSK_KF3CT_uPA: BioMAP Diversity Plus: KF3CT Assay for urokinase plasminogen activator (uPA) Biomarker Activity (AID 2283075); conditions: primary human keratinocytes with fibroblasts; actives raise or lower the signal
Method in brief: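 Skin co-culture (keratinocytes + foreskin fibroblasts), human primary; 24 h post-dose; uPA by ELISA; gain/loss fit vs DMSO baseline.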

CD40, CD40 (gene 958) = experiment: BSK_LPS_CD40: BioMAP Diversity Plus: LPS Assay for CD40 Biomarker Activity (AID 2283076); conditions: primary human HUVEC with PBMC; actives raise or lower the signal
Method in brief: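 In the LPS system of human endothelial cells with peripheral blood mononuclear cells, CD40 levels were read by ELISA 24 h post-treatment. Signal changes in either direction were fitted against the DMSO baseline, with parallel SRB protein staining.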

[15] = read-out: E-selectin (Homo sapiens) (UniProt P16581); experiment: BSK_LPS_Eselectin: BioMAP Diversity Plus: LPS Assay for Eselectin Biomarker Activity (AID 2283077); conditions: primary human HUVEC with PBMC; actives raise or lower the signal
Method in brief: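 E-selectin ELISA on LPS-stimulated endothelial cell/PBMC co-cultures, read 24 h post-treatment; gains and losses fitted against DMSO. Parallel SRB staining (0.1% SRB after 10% TCA fixation, 560 nm) flags overt cytotoxicity.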

[16] = read-out: Interleukin-8 (IL8), CXCL8 (gene 3576); experiment: BSK_LPS_IL8: BioMAP Diversity Plus: LPS Assay for Interleukin-8 (IL8) Biomarker Activity (AID 2283078); conditions: primary human HUVEC with PBMC; actives raise or lower the signal
Method in brief: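 ELISA read-out of IL-8 after 24 h chemical treatment of LPS-activated endothelial/PBMC human primary co-cultures. Changes either up or down relative to DMSO; overt cytotoxicity checked by sulforhodamine B staining in parallel wells.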

[17] = BSK_LPS_SRB: Viability Assessment in the BioMAP Diversity Plus: LPS Assay (AID 2283079); conditions: primary human HUVEC with PBMC;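 further: total protein by sulforhodamine B absorbance as a cytotoxicity measure; measured one day after compound addition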
Method in brief: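 SRB viability endpoint: cells fixed with 10% TCA, stained with 0.1% SRB, read at 560 nm, 24 h post-dose. HUVEC/PBMC co-culture; signal change in either direction scored relative to DMSO.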

[18] = read-out: Interleukin-1 alpha (IL1a), IL1A (gene 3552); experiment: BSK_LPS_IL1a: BioMAP Diversity Plus: LPS Assay for Interleukin-1 alpha (IL1a) Biomarker Activity (AID 2283080); conditions: primary human HUVEC with PBMC; actives raise or lower the signal
Method in brief: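 Readout is IL-1a level by ELISA, 24 h post-dose, fitted as gain or loss relative to DMSO. System: LPS-activated human primary co-culture of vascular endothelium and peripheral blood mononuclear cells, with parallel SRB total-protein cytotoxicity.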

[19] = read-out: Vascular cell adhesion molecule 1 (VCAM1), VCAM1 (gene 7412); experiment: BSK_hDFCGF_VCAM1: BioMAP Diversity Plus: hDFCGF Assay for Vascular cell adhesion molecule 1 (VCAM1) Biomarker Activity (AID 2283065); conditions: primary human foreskin fibroblasts; actives raise or lower the signal;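 further: VCAM-1 protein level quantified by ELISA after 24 h chemical exposure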
Method in brief: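 ELISA readout of VCAM-1 on human dermal fibroblast primary cultures, 24 h after chemical exposure. Gain or loss of signal fitted in both directions against DMSO baseline.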

Sequence of E-selectin (Homo sapiens) (P16581 whole entry, looked up): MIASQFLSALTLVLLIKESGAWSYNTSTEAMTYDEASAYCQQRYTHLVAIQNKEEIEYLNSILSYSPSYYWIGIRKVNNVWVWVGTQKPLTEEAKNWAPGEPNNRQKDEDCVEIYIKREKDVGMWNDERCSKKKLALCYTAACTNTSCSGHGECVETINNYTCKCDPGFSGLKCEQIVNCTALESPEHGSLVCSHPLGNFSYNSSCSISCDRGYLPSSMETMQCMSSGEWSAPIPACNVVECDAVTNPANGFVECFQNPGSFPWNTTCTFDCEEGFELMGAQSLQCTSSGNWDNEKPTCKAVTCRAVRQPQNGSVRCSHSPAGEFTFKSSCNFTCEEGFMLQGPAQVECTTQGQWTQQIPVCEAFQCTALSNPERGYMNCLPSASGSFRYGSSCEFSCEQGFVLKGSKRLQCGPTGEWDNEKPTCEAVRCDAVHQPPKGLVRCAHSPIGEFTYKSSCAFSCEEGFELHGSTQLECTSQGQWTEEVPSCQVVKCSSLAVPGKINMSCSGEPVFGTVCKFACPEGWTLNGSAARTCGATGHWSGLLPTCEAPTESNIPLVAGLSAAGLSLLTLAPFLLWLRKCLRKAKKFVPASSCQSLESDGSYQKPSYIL

## CCCCOCN(C(=O)CCl)c1c(CC)cccc1CC
[1]
  AC50: 31.1 µM (active)
[2]
  AC50: 13.7 µM (active)
[3]
  AC50: 33.3 µM (active)
[4]
  AC50: 34.8 µM (active)
[5]
  AC50: 20 µM (active)
[6]
  AC50: 35.2 µM (active)
[7]
  AC50: 26.4 µM (active)
[8]
  AC50: 35.6 µM (active)
[9]
  AC50: 35.3 µM (active)
[10]
  AC50: 31.6 µM (active)
[11]
  AC50: 32.7 µM (active)
[12]
  AC50: 39.1 µM (active)
[13]
  AC50: 25.7 µM (active)
[14]
  AC50: 31.3 µM (active)
CD40, CD40 (gene 958)
  AC50: 22.5 µM (active)
[15]
  AC50: 31.3 µM (active)
[16]
  AC50: 28 µM (active)
[17]
  AC50: 29.2 µM (active)
[18]
  AC50: 30.7 µM (active)

## CCN(CC)c1nc(C)cc(OP(=S)(OC)OC)n1
[1]
  outcome: inactive
[2]
  outcome: inactive
[3]
  outcome: inactive
[4]
  AC50: 4.09 µM (active)
[5]
  AC50: 11.3 µM (active)
[6]
  outcome: inactive
[7]
  outcome: inactive
[8]
  outcome: inactive
[9]
  outcome: inactive
[10]
  outcome: inactive
[11]
  outcome: inactive
[12]
  outcome: inactive
[13]
  outcome: inactive
[14]
  outcome: inactive
CD40, CD40 (gene 958)
  AC50: 19.5 µM (active)
[15]
  outcome: inactive
[16]
  outcome: inactive
[17]
  outcome: inactive
[18]
  outcome: inactive

## CNC(=O)Oc1cccc2ccccc12
[1]
  outcome: inactive
[3]
  outcome: inactive
[4]
  AC50: 3.91 µM (active)
[19]
  AC50: 20 µM (active)
[5]
  outcome: inactive
[6]
  outcome: inactive
[7]
  outcome: inactive
[8]
  outcome: inactive
[9]
  outcome: inactive
[10]
  outcome: inactive
[11]
  outcome: inactive
[12]
  outcome: inactive
[13]
  outcome: inactive
[14]
  outcome: inactive
CD40, CD40 (gene 958)
  AC50: 20 µM (active)
[15]
  outcome: inactive
[16]
  outcome: inactive
[17]
  AC50: 13.3 µM (active)
[18]
  outcome: inactive

## CC1(C)CON(Cc2ccccc2Cl)C1=O
[1]
  outcome: inactive
[3]
  outcome: inactive
[4]
  AC50: 20 µM (active)
[5]
  outcome: inactive
[6]
  outcome: inactive
[7]
  outcome: inactive
[8]
  outcome: inactive
[9]
  outcome: inactive
[10]
  outcome: inactive
[11]
  outcome: inactive
[12]
  outcome: inactive
[13]
  outcome: inactive
[14]
  outcome: inactive
CD40, CD40 (gene 958)
  outcome: inactive
[15]
  outcome: inactive
[16]
  outcome: inactive
[17]
  outcome: inactive
[18]
  outcome: inactive

## CCN(CC)C(=O)C(C)Oc1cccc2ccccc12 (configuration not stated)
[1]
  outcome: inactive
[2]
  outcome: inactive
[3]
  outcome: inactive
[4]
  outcome: inactive
[5]
  outcome: inactive
[6]
  outcome: inactive
[7]
  outcome: inactive
[8]
  outcome: inactive
[9]
  outcome: inactive
[10]
  outcome: inactive
[11]
  outcome: inactive
[12]
  outcome: inactive
[13]
  outcome: inactive
[14]
  outcome: inactive
CD40, CD40 (gene 958)
  outcome: inactive
[15]
  outcome: inactive
[16]
  outcome: inactive
[17]
  outcome: inactive
[18]
  outcome: inactive

## COP(=S)(OC)SCn1nnc2ccccc2c1=O
[1]
  outcome: inactive
[2]
  outcome: inactive
[3]
  outcome: inactive
[4]
  outcome: inactive
[5]
  outcome: inactive
[6]
  outcome: inactive
[7]
  outcome: inactive
[8]
  outcome: inactive
[9]
  outcome: inactive
[10]
  outcome: inactive
[11]
  outcome: inactive
[12]
  outcome: inactive
[13]
  outcome: inactive
[14]
  outcome: inactive
CD40, CD40 (gene 958)
  outcome: inactive
[15]
  outcome: inactive
[16]
  outcome: inactive
[17]
  outcome: inactive
[18]
  outcome: inactive

## CCOP(=O)(OCC)Oc1nc(Cl)c(Cl)cc1Cl
[1]
  AC50: 36.3 µM (active)
[2]
  outcome: inactive
[3]
  outcome: inactive
[4]
  outcome: inactive
[5]
  AC50: 20 µM (active)
[6]
  outcome: inactive
[7]
  AC50: 19 µM (active)
[8]
  AC50: 8.75 µM (active)
[9]
  outcome: inactive
[10]
  AC50: 32.9 µM (active)
[11]
  outcome: inactive
[12]
  AC50: 21.5 µM (active)
[13]
  AC50: 8.58 µM (active)
[14]
  AC50: 9.55 µM (active)
CD40, CD40 (gene 958)
  AC50: 19.5 µM (active)
[15]
  outcome: inactive
[16]
  outcome: inactive
[17]
  AC50: 10.7 µM (active)
[18]
  outcome: inactive
